According to PubChem BioAssay (NCATS):
Records with an inconclusive call do not appear. A call without a number means that no potency is given here. A number with no mark means an inactive call. Calls of active or inactive are those of the source. Calls follow the shape of the dose curve; as a rule, active = well fitted cell-killing curve with a large enough effect; inconclusive = small, poorly fitted or top-dose-only effect; inactive = no such curve, though single readings can be large or run the other way.

Experiment: qHTS of pediatric cancer cell lines to identify multiple opportunities for drug repurposing: Primary screen for SK-N-SH cells (AID 1347098); also: nearly all actives have a fitted effect of over 65% in size
Details: SK-N-SH viability, CellTiter-Glo luminescence, 48 h; series mostly up to 57 µM
Text: Drug repurposing or repositioning has been offered as a strategy for drug development in oncology programs. This approach has special potential for childhood cancers and other rare or orphan diseases, where the expected return on new drug development has been a disincentive to pharmaceuticals.
In this project we exploit the poly-pharmacology of drugs to discover new indications via phenotypic screening of a panel of 19 well-characterized cell lines derived from solid tumors seen in children and adolescents. The goal is to identify approved drugs with previously unrecognized anticancer properties that has the potential to reveal new mechanisms and biological processes involved in carcinogenesis or drug resistance. We employed a titration-based paradigm (quantitative high-throughput screening or qHTS), where all compounds were tested at multiple concentrations for their effect on cell viability. Concentration-response curves (CRCs) were derived directly from the primary screen, and both potency and efficacy values were used to identify compounds with robust bioactivity profiles. We screened the NIH Chemical Genomics Center (NCGC) Pharmaceutical Collection (NPC) and Mechanism Interrogation Plate (MIPE) small molecule collections of approved and investigational compounds against these cell lines; and measured metabolically active cells after 48 hours of compound treatment as a proxy for cell viability.
Assay Submitter: Nathalia J. Martinez, National Center for Advancing Translational Sciences, National Institutes of Health, Rockville, MD, USA; email: natalia.martinez@nih.gov
[1] Shen, M et al. Quantitative high-throughput phenotypic screening of pediatric cancer cell lines identifies multiple opportunities for drug repurposing. Oncotarget 2017 Dec 19;9(4):4758-4772. PMID 29435139.
The cells were obtained from University of North Carolina (UNC), Pediatric Preclinical Testing Program (PPT), and Coriell Institute (CI).
qHTS cell viability assay:
Cells were assayed in growth media at a density of 500-1,000 cells/well. Five microliters of cells were dispensed into 1,536-well, white, solid-bottom, TC-treated plates (Greiner Bio One) using a multidrop dispenser and incubated at 37 degrees C, 5% CO2, under a humidified atmosphere for 5 hours. Twenty-three nanoliters of compounds and controls (neutral control DMSO or positive control bortezomib at final concentration of 2.3 µM) were subsequently transferred by Kalypsys pintool. For primary screens, the MIPE collection was tested at 11-point dilutions (final concentrations range from 0.78 nM to 46 µM) and the NPC collection at 8-point dilutions (final concentrations range from 0.59 nM to 46 µM). Compounds tested in follow-up screens were assayed at 11-point dilutions. Cells were incubated for 48 hours, followed by addition of 3 µL of CellTiter-Glo (Promega). After a 15 min incubation at room temperature, samples were analyzed for luminescence intensity using a ViewLux High-throughput CCD imager equipped with clear filters.
Potency is read from the fitted curve at half-maximal effect.

SMILES	Potency	activity change, negative = cytotoxic
CC1=C(C)C(=O)C(CCCCC#CCCCC#CCO)=C(C)C1=O	inactive	–
NS(=O)(=O)c1cc2c(cc1Cl)NC(C1CC3C=CC1C3)NS2(=O)=O (stereo not given)	inactive	–
CN(C)CCOC(=O)COc1ccc(Cl)cc1	inactive	–
CCCN(CCC)CCc1cccc2c1CC(=O)N2	inactive	–
Brc1c(NC2=NCCN2)ccc2nccnc12	inactive	–
COC(=O)C1=C(C)NC(C)=C(C(=O)OCCN(C)Cc2ccccc2)C1c1cccc([N+](=O)[O-])c1 (stereo not given)	4.33 µM (active)	–
Nc1c2c(nc3ccccc13)CCCC2O (stereo not given)	inactive	–
O=C(O)CCCCCCCC(=O)O	inactive	–
NC(Cc1ccc(Cl)cc1)C(=O)O (stereo not given)	–	-6.57% [at 0.741 µM]
Cc1ccc(=O)n(-c2ccccc2)c1	inactive	–
CC(C)(C)c1ccc(C(=O)CCCN2CCC(OC(c3ccccc3)c3ccccc3)CC2)cc1	inactive	–
CCCN(CCC)C(=O)C(CCC(=O)O)NC(=O)c1ccccc1 (stereo not given)	inactive	–
Cc1ccc(S(=O)(=O)NC(=O)NN2CCCCCC2)cc1	inactive	–
NC(N)=NC(=O)Cc1c(Cl)cccc1Cl	inactive	–
O=C1NCN(c2ccccc2)C12CCN(CCCC(c1ccc(F)cc1)c1ccc(F)cc1)CC2	13.7 µM (active)	–
CCOC(=O)C1=C(C)NC(C)=C(C(=O)OC)C1c1cccc([N+](=O)[O-])c1 (stereo not given)	inactive	–
CN1CCN(C2=Nc3ccccc3Oc3ccc(Cl)cc32)CC1	inactive	–
CN(C)C(=O)Oc1cccc([N+](C)(C)C)c1	inactive	–
c1cnc(N2CCN(Cc3ccc4c(c3)OCO4)CC2)nc1	inactive	–
CN(C)C(=O)Oc1ccc[n+](C)c1	inactive	–

SMILES	Potency	activity change, negative = cytotoxic
CCCOc1ccccc1-c1nc2n[nH]nc2c(=O)[nH]1	inactive	–
C[N+](C)(C)CCOC(=O)CCC(=O)OCC[N+](C)(C)C	inactive	–
CCC(=O)c1ccc2c(c1)N(CCCN(C)C)c1ccccc1S2	34.4 µM (active)	–
Cc1nnc(SCC2=C(C(=O)O)N3C(=O)[C@@H](NC(=O)Cn4cnnn4)[C@H]3SC2)s1	inactive	–
O=C(CCCN1CCC(O)(c2cccc(C(F)(F)F)c2)CC1)c1ccc(F)cc1	inactive	–
CC(=O)OCC1=C(C(=O)O)N2C(=O)[C@@H](NC(=O)Cc3cccs3)[C@H]2SC1	inactive	–
NC/C=C/C(=O)O	inactive	–
CCCN1C[C@H](CSC)C[C@@H]2c3cccc4[nH]cc(c34)C[C@H]21	inactive	–
CCn1nc(C(=O)O)c(=O)c2cc3c(cc21)OCO3	inactive	–
CN(C(=O)CCCOc1ccc2[nH]c(=O)ccc2c1)C1CCCCC1	inactive	–
CN(C)CCN(Cc1cccs1)c1ccccn1	inactive	–
CCO/C([O-])=N/c1c[n+](N2CCOCC2)no1	inactive	–
C[C@]12CCC(=O)C=C1CC[C@@H]1[C@@H]2C(=O)C[C@@]2(C)[C@H]1CC[C@]2(O)C(=O)CO	inactive	–
O=c1[nH]c(=O)n([C@H]2C[C@H](O)[C@@H](CO)O2)cc1Br	inactive	–
CCN(CC)CCNC(=O)c1cc(S(C)(=O)=O)ccc1OC	inactive	–
CC(C)(C)NCC(O)c1cc(O)cc(O)c1 (stereo not given)	inactive	–
CN(C)C/C=C(/c1ccc(Br)cc1)c1cccnc1	inactive	–
CN(C)[C@@H]1C(=O)C(C(N)=O)=C(O)[C@@]2(O)C(=O)C3=C(O)c4c(O)ccc(Cl)c4[C@@H](O)[C@H]3C[C@@H]12	inactive	–
OCCN1CCN(CC/C=C2/c3ccccc3Sc3ccc(C(F)(F)F)cc32)CC1	13.7 µM (active)	–
Cc1cccc(C)c1NC(=O)C(C)N (stereo not given)	inactive	–
